In PubChem BioAssay (NCI) one finds growth inhibition data, which are given here for 38 molecules.

Molecules are shown by their SMILES. The panel holds about 79,000 compounds, 15% with a hit somewhere; the sample as a whole holds those more often. Values without a mark were called inactive. The source made the active and inactive calls. Rule as the data show it: active = growth inhibition above about 70%; inactive = the rest.

This assay is described as follows: NCI Yeast Anticancer Drug Screen. Data for the bub3 strain (AID 167). Conditions: S. cerevisiae bub3 mutant strain, at 100.0 µM, active compounds read high. A digest of the protocol: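 Yeast carrying a defined mutation is treated with each compound, and growth is compared with that of vehicle-exposed cells to give inhibition.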
For `O=[N+]([O-])c1cc[n+]([O-])cc1`, the growth inhibition is 99% (active).
The result for `CC1(C)CC(=O)C(/C=N/c2nc(-c3ccccc3)cs2)=C(O)C1` reads 68%.
The result for `Nc1nc(N)c2nc(CNc3ccc(C(=O)NC(CCC(=O)O)C(=O)O)cc3F)cnc2n1` (stereo not drawn) reads 73% (active).
The result for `COC(=O)CC1(O)C(/C=C/c2ccccc2)C(C(=O)OC)C(=O)C(C(=O)OC)C1C(=O)OC` (stereo not drawn) reads -5%.
Consider `CC(C)(C)c1ccc(NS(=O)(=O)c2ccc(N)cc2)cc1`, for which the growth inhibition is 12%.
With `CCN(CC)CCNc1ccc([N+](=O)[O-])c2nc3ccccc3c(N)c12` the figure was -11%.
With `CCCCN(CCCC)C(=O)/C=C/c1ccccc1` the figure was 70% (active).
`O=c1[nH]c(-c2ccccc2)nc2c1sc1nc3ccccc3n12`: the growth inhibition was -33%.
`O=[N+]([O-])c1ccc2c(c1)/C(=N/N=C1c3ccccc3Cc3ccccc31)c1cc([N+](=O)[O-])cc([N+](=O)[O-])c1-2`: the growth inhibition is 91% (active).
Consider `CC(C)C(C)/C=C\C(C)C1CCC2C3=CC=C4CC(O)CCC4(C)C3CCC21C` (stereo not drawn), for which the growth inhibition was 32%.
Turning to `O=C1Nc2ccc(Br)cc2C1=Nc1ccc2c(c1)OCO2`, the growth inhibition is 86% (active).
Take `CCCCOCn1c(=O)[nH]c(=O)c2cc(Br)ccc21`: the growth inhibition was -33%.
The result for `Cc1ccc(S/C(=C\C(=O)O)c2ccccc2)cc1` reads 19%; that for `O=[N+]([O-])/C=C/c1cc(Cl)c(/C=C/[N+](=O)[O-])cc1Cl`, 91% (active).
With `Cc1cc(S(=O)(=O)Nc2nnc3cnc4ccccc4n23)c(S)cc1Cl` the figure was 32%; with `O=C(/C=C/c1cc(Cl)cc(Cl)c1O)c1cccc(O)c1`, 97% (active); with `NC1CCCCC1N.Nc1c(N=Nc2ccc(-c3ccc(N=Nc4cc(S(=O)(=O)[O-])c5ccccc5c4N)cc3)cc2)cc(S(=O)(=O)[O-])c2ccccc12.[OH3+].[OH3+].[Pt+4]`, 68%.
With `COC(=O)CCC(NC(=S)N/N=C(\C)c1ccccn1)C(=O)OC` (stereo not drawn) the figure was 93% (active).
With `NC(=O)C(=O)NNc1ccccc1`, the growth inhibition was 97% (active).
The result for `COc1cc(C2SCC(=O)N2c2ccc(-c3ccc(-n4c(-c5ccccc5)nc5ccccc5c4=O)cc3)cc2)ccc1O` (stereo not drawn) reads 41%; that for `COc1ccc(/C=C/c2sc3ccccc3[n+]2CCCCI)cc1OC`, 85% (active).
The result for `Cc1c(C(C)C)cc(OCCO)cc1C(C)C` reads 22%; that for `Cc1cc(NCCCCCCCCNc2cc(C)nc3cc(N)ccc23)c2ccc(N)cc2n1`, 93% (active).
In the case of `C=C(Cl)COC(=O)Nc1cccc(Cl)c1`, the growth inhibition is 92% (active).
The result for `CC(=O)OC1CC2C(C)(C)C(=O)C=C[C@]2(C)C2CCC3(C)C(=CCC3[C@H](CO)C[C@H](O)C(=O)C(C)(C)O)[C@]12C` (stereo partly drawn) reads 78% (active); that for `COc1ccc(/C=C/C(=O)c2ccccc2)cc1OC`, 95% (active).
For the molecule `COc1c(O)c(C=O)c(Br)c(C=O)c1O`, the growth inhibition is 97% (active).
On to `O=[N+]([O-])c1cc(Cl)cnc1Br`, for which the growth inhibition is 30%.
The result for `Cc1ccc2c(c1)C1(SC(C)C(=O)N1c1ccc(Cl)cc1)C(=O)N2` (stereo not drawn) reads 99% (active).
With `COc1cc(CSc2ccc(O)cc2)cc(O)c1O` the figure was 6%; with `Cc1ccc2c3ccc4c(c3n(C)c2c1)C(=O)C=CC4=O`, 56%.
In the case of `O=C(Nc1ccc(Cl)cc1)Nc1nnc2nc(C(C(=O)c3cccc([N+](=O)[O-])c3Cl)c3nc4nnc(NC(=O)Nc5ccc(Cl)cc5)n4[nH]c3=O)c(=O)[nH]n12`, the growth inhibition was 64%.
On to `O=C(O)C1CC(c2ccccc2)=NN1c1ccccc1` (stereo not drawn), for which the growth inhibition was 94% (active).
On to `CCCCc1ccc(-n2c(C)c(COC(=O)NC)c(COC(=O)NC)c2C)cc1`, for which the growth inhibition is 88% (active).
With `CCC(=O)c1cc(C(=O)C(=S)SC)cc(C(=O)C(=S)SC)c1` the figure was 91% (active).
With `CCn1c(O)c(C=Nc2ccccc2)s/c1=N/Nc1nc(-c2ccccc2)cs1` the figure was 50%; with `Cc1ccccc1N=C(NO)c1ccccc1`, 94% (active).
The result for `Cc1nc2ccccc2nc1NNc1ccccc1` reads 63%.
